The list is not random: actives were taken first. Their share in the collection is about 13%.
KDM4E inh – qHTS Assay for Inhibitors of Human Jumonji Domain Containing 2E (JMJD2E). Lysine-specific demethylase 4E (Homo sapiens), B2RXH2. JMJD2E catalytic domain, FDH-coupled NADH fluorescence (FDH is formaldehyde dehydrogenase). Potency, µM (titrated, usually from 57.1 µM), inactives show top-dose activity change, negative = inhibition, usual class: inhibitors. actives 1.6% (n = 230,000). AID 2147, 2009; active = well fitted inhibition curve with a large enough effect, not every such curve was filed as active; inconclusive = small, poorly fitted or top-dose-only effect, or another doubt; inactive = no such curve, though single readings can be large or run the other way;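 also: potency is read from the fitted curve at half-maximal effect; 0% = wells with enzyme and -100% = buffer wells without enzyme; nearly all actives have a fitted effect of over 50% in size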
ALDH1A1 inh – qHTS Assay for Inhibitors of Aldehyde Dehydrogenase 1 (ALDH1A1); AID 1030, 2008; actives 7.3% (n = 220,000); Aldehyde dehydrogenase 1A1 (Homo sapiens), P00352; Potency, µM (highest dose often 75.3 µM), for the others: at the highest dose activity, negative = inhibition, most hits filed as inhibitors; Purified ALDH1A1, NADH fluorescence, propionaldehyde substrate; active = well fitted inhibition curve with a large enough effect, not every such curve was filed as active; inconclusive = small, poorly fitted or top-dose-only effect, or another doubt; inactive = no such curve, though single readings can be large or run the other way;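 also: potency is read from the fitted curve at half-maximal effect; plate controls were no enzyme wells and a reference inhibitor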
Target sequence (P00352 whole entry, looked up): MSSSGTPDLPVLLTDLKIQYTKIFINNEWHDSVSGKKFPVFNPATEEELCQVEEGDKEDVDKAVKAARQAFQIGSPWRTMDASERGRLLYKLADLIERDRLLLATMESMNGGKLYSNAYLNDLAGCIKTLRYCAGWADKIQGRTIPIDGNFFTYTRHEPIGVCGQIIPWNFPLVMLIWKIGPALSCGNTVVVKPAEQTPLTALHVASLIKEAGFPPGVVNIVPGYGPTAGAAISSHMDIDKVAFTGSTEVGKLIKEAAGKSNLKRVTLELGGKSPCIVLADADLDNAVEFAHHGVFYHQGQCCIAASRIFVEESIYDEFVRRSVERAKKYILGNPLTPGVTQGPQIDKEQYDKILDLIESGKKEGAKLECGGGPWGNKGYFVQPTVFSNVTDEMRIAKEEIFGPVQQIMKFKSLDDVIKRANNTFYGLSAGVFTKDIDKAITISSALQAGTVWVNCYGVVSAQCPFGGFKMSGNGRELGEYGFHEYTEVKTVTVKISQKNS
G9a inh – qHTS Assay for Inhibitors of Histone Lysine Methyltransferase G9a; Histone-lysine N-methyltransferase EHMT2 (Homo sapiens), Q96KQ7; G9a H3K9 monomethylation, AlphaScreen, 2 h; Potency, µM (doses to about 102 µM), for the others: at the highest dose activity, negative = inhibition, most hits filed as inhibitors; actives 8.8% (n = 350,000); also: potency is read from the fitted curve at half-maximal effect; % is scaled to controls: 0 for no effect and ±100 for the full control effect; nearly all actives have a fitted effect of over 75% in size
Target sequence (Q96KQ7 913-1193 limits assumed): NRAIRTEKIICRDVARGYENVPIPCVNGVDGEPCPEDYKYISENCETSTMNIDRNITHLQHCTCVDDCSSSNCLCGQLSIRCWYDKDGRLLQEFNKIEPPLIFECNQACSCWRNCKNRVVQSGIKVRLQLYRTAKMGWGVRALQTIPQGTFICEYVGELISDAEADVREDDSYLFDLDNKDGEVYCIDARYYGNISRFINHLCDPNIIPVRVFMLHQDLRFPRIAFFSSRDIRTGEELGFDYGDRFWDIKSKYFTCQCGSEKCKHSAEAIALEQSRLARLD
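G9a (20 nM) was preincubated 15 min with compound, then reacted 2 h at room temperature with 500 nM biotin-H3K9 peptide and 20 µM SAM. Monomethyl-H3K9 detected by AlphaScreen using anti-H3K9me1 antibody.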
miR-21 reporter – qHTS Assay for Modulators of miRNAs and/orActivators of miR-21; 340,000 tested, under 10 active; Potency, µM (top dose mostly 38.3 µM), for the others: top-dose activity change, positive = activation, actives largely listed as activators; AID 2288, 2010; HeLa miR-21 FLuc reporter, luciferase, 48 h;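 also: % of control where 0% means no effect; miR-21 action dims this reporter so a rising signal means less miR-21 action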
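HeLa miR-21-FLuc reporter line, endogenous miR-21; 2000 cells/well in DMEM/10% FBS; compound titration up to ~40uM final, 48 h, 37 degree Celsius; luciferase detection reagent, 15 min lysis, CCD luminescence.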
Lamin A splicing – qHTS Assay for Modulators of Lamin A Splicing; HeLa LMNA splicing GFP/RFP minigene ratio, 48 h; Potency, µM (series often up to 46.1 µM), without a hit: at the highest dose ratio change, negative = inhibition, most hits filed as inhibitors; actives 0.01% (n = 200,000); active = well fitted inhibition curve with a large enough effect in the signal ratio, with a control signal flat, not every such curve was filed as active; inconclusive = small, poorly fitted or top-dose-only effect, or effect the other way, or a change in a side signal; the % refers to the signal ratio; also: potency is read from the fitted curve at half-maximal effect; % is scaled to controls: 0 for no effect and ±100 for the full control effect
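S3 HeLa cells stably expressing lamin A-EGFP splicing minigene plus DsRed2, 600 cells/well, 48 h compound exposure at 37C. Laser-scanning cytometry; analysed as GFP (500-530 nm)/RFP (575-640 nm) total intensity ratio; 0.5% DMSO vehicle.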
Sfp PPTase inh – qHTS Assay for Inhibitors of Bacillus subtilis Sfp phosphopantetheinyl transferase (PPTase); Biochemical Sfp PPTase activity, qHTS; Potency, µM, for the others: largest response in the series, negative = inhibition, usual class: inhibitors; actives 3.5% (n = 310,000); AID 1490, 2009;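 also: the enzyme is Sfp with the accession as filed and its product quenches rhodamine fluorescence; potency is read from the fitted curve at half-maximal effect; 0% = enzyme reaction without inhibitor and -100% = no enzyme wells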
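With Hepes-Na pH 7.6 buffer containing 10 mM MgCl2, Sfp (15 nM) modified BHQ-2-YbbR (12.5 uM) using rhodamine-CoA (5 uM). Two reads 30 minutes apart at 525/598 nm yielded each well's rate.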
Active calls of the source: *; ? = inconclusive; · = no result given; [ ] = another dose, or the depositor's remark. Unless noted, calls follow the shape of the dose curve; as a rule, active = well fitted curve in the direction sought with a large enough effect; inconclusive = small, poorly fitted or top-dose-only effect, or another doubt; inactive = no such curve, though single readings can be large; an effect the other way counts as inactive or inconclusive.

SMILES	KDM4E inh	ALDH1A1 inh	G9a inh	miR-21 reporter	Lamin A splicing	Sfp PPTase inh
COc1cccc(C2=CC(c3ccc(C)cc3)n3ncnc3N2)c1 (stereo unspecified)	?	?	39.8µM*	-1.0%	7.3%	-9.7%
Cc1cc(=O)oc2cc(OC(=O)c3ccco3)ccc12	-5.3%	-0.7%	5.0%	0.4%	·	9.5%
Cc1cc(O)c(C=O)c2c1C(=O)Oc1c(CO)c(O)c3c(c1O2)C(O)OC3=O (stereo unspecified)	20µM*	?	?	-2.3%	·	14.1µM*
COc1cccc(NC(=O)Cn2cnc3c(oc4nc5c(cc43)CCCC5)c2=O)c1	·	·	10.4%	-7.8%	·	10.2%
O=C(CCn1c(=O)oc2cc(Cl)ccc21)Nc1ccc(N2CCOCC2)cc1	·	·	12.6%	-1.7%	·	8.8%
CSC1CCCCC1(O)CSc1nc2c(cc1C#N)CCCC2 (stereo unspecified)	?	7.94µM*	2.51µM*	-9.9%	14.3%	50.1µM*
Cc1ccc(Cl)cc1N1CCN(C2(c3ccccc3)C(=O)c3ccccc3C2=O)CC1	·	·	?	7.1%	·	·
CCc1cccc(CC)c1N(COC)C(=O)Cn1c(CC)nc2ccccc21	·	·	?	-49.8%	·	·
Cc1oc(-c2cccs2)nc1CS(=O)CC(=O)NC1CCCCCC1 (stereo unspecified)	-2.5%	?	39.8µM*	-9.2%	?	-18.8%
CC1(c2ccccc2)NC(=O)N(CC(=O)Nc2ccc([N+](=O)[O-])cc2)C1=O (stereo unspecified)	-1.5%	-10.6%	-3.7%	4.9%	·	-0.4%
CC(C)NC(=O)c1cc2c(Cl)nc3ccccc3c2s1	·	·	6.7%[59 µM]	-18.8%	·	·
CC(=O)N1c2ccc(S(=O)(=O)N3CCC(C(=O)NC(C)c4ccccc4)CC3)cc2CC1C (stereo unspecified)	·	·	?	6.0%	·	13.7%
CC(=O)N(CC1CCCO1)c1nnc(-c2ccccn2)s1 (stereo unspecified)	?	?	56.2µM*	-36.1%	2.9%	-3.2%
COc1ccc(S(=O)(=O)N2CCOCC2)cc1NC(=O)CCNC(=O)c1ccc(Cl)cc1	·	·	-32.0%	·	·	·
CCCOc1ccc(N)cc1N	?	5.62µM*	5.01µM*	1.9%	-2.5%	44.7µM*
COc1ccccc1NC(=O)CCSc1nc(C)cs1	·	·	-0.9%	-15.6%	·	5.4%
CCOc1ccccc1NC(=O)c1cc(S(=O)(=O)N2CCOCC2)ccc1C	·	·	-1.8%[0.501 µM]	9.3%	·	-2.7%
CC1CC(C)CN(C(=O)CSc2nnc(-c3ccco3)o2)C1 (stereo unspecified)	·	·	11.2%	-4.8%	·	2.4%
CC(C)N(Cc1ccccc1)C(=O)C1CCCN(c2ncnc3onc(-c4ccc(F)cc4)c23)C1 (stereo unspecified)	·	·	-24.2%[59 µM]	24.9%	?	·
COC(=O)Cn1ncn2c(cc3oc(C)cc32)c1=O	-21.9%	-2.0%	?	-31.2%	8.3%	56.2µM*
O=C(CCCC(=O)N/N=C\c1ccccn1)N/N=C\c1ccccn1	-4.8%	-4.0%	?	-1.7%	-2.1%	39.8µM*
COc1ccc(CNC(=O)c2c(O)c3cccc4c3n(c2=O)CCC4)cc1	0.794µM*	-17.5%	72.9%[59 µM]	0.1%	?	0.2%
CC(C)CN1C(=O)/C(=C/c2cccs2)NC1=S	5.3%	2µM*	?	-7.5%	-10.4%	10.7%
C=CCn1c(-c2cc(OC)cc(OC)c2)n[nH]c1=S	-11.4%	22.4µM*	?	-4.9%	12.3%	-7.1%
CCN(CC)CCNc1nc(-c2ccco2)c2c(c1C#N)CC(C)(C)OC2	?	?	6.4%	-3.2%	3.8%	4.6%
SMILES	KDM4E inh	ALDH1A1 inh	G9a inh	miR-21 reporter	Lamin A splicing	Sfp PPTase inh
CC(C)CNC(=O)C(=O)NNC(=O)C1CCCCC1	7.7%	10.0%	20µM*	-4.8%	10.5%	-19.9%
COc1cccc2c(C)cc3nnc(SCC(=O)Nc4ccc(C)cc4)n3c12	·	·	-3.3%[59 µM]	-17.2%	-18.9%[46 µM]	·
O=S(=O)(Nc1nc2ccccc2nc1Cl)c1ccccc1	?	1.8%	39.8µM*	-3.7%	-14.9%	16.5%
CC1(C)Nc2ccccc2N(Cc2ccc([N+](=O)[O-])cc2)C1=O	2.8%	5.6%	?	3.2%	-20.7%[9.22 µM]	23.7%
COC(=O)c1ccc(NC(=O)CSc2nccn2CCc2ccccc2)cc1	1.5%	20µM*	35.5µM*	-29.3%	4.8%	13.7%
Nc1ncnc2c1ncn2[C@H]1O[C@@H](C(=O)OCCO)[C@@H](O)[C@H]1O	·	11.3%[13.5 µM]	·	·	·	·
N#Cc1c(C(F)(F)F)cc(-c2cccs2)nc1SCC(=O)Nc1ccc(F)cc1	·	·	-3.3%[59 µM]	-22.4%	·	·
COc1cccc(NC(=O)c2ccc3nc(C)sc3c2)c1	·	·	·	-58.9%	·	-1.0%
CC(C)C1N(C(=O)N2CCOCC2)CCN1S(=O)(=O)c1ccccc1 (stereo unspecified)	·	·	16.4%	2.4%	·	7.1%
O=[N+]([O-])c1ccc(N/N=C/c2sc(N3CCOCC3)nc2-c2ccccc2)c(S(=O)(=O)Nc2ccccc2Cl)c1	-2.6%	-0.1%	70.8µM*	22.0%	·	9.9%
CN(C)S(=O)(=O)c1ccc(S(=O)(=O)NCc2ccc3c(c2)OCO3)cc1	·	·	7.5%[59 µM]	0.0%	·	22.4%
CC1(C)C2CCC(C2)C1(C)NC(=O)CNCC1CCCCC1 (stereo unspecified)	?	-6.4%	5.62µM*	1.9%	-20.7%[46 µM]	-7.0%
COC(=O)C1(C(=O)OC)C[C@H]2CON=C2[C@H]1c1ccccc1	0.9%	3.1%	·	·	·	-20.1%
COc1cccc(NC(=O)CN(C)C(=O)CCCc2nc3ccccc3s2)c1	·	·	-1.1%	·	·	·
COc1ccccc1NS(=O)(=O)c1cccc(-n2c(O)c(C=Nc3ccccc3C(=O)O)c3ccccc3c2=O)c1	-12.9%	·	44.7µM*	26.0%	·	-5.4%
NCCC[C@@H](CC(=O)N[C@@H]1CCCC[C@H]1C(=O)N[C@H](CC(=O)N[C@@H](CCC(=O)O)CC(=O)O)Cc1c[nH]c2ccccc12)NC(=O)C[C@H](CO)NC(=O)[C@@H]1CCCC[C@H]1N	-0.3%	?	·	·	·	6.7%
Cc1ccc(C(C)NC(=O)c2cc3ccccc3oc2=O)cc1C (stereo unspecified)	·	·	33.4%	-15.1%	·	8.0%
C[C@@H](O)[C@@H]1C(=O)N2C(C(=O)O)=C([C@H]3CCCO3)S[C@H]12	·	·	1.5%[12.7 µM]	·	·	79.4µM*
O=C(COc1ncnc2ccccc12)NCCC1=CCCCC1	1.2%	1.6%	18.2%	-12.2%	15.9%	13.7%
CN(CC(=O)NCc1ccc2c(c1)OCO2)S(=O)(=O)c1ccc(F)cc1	·	·	9.6%	-4.3%	·	18.5%
